Laboratory results published in PubChem BioAssay (NCATS).
Inconclusive results are not listed. Unmarked numbers belong to inactive results. Calls follow the shape of the dose curve; as a rule, active = well fitted inhibition curve with a large enough effect; inconclusive = small, poorly fitted or top-dose-only effect; inactive = no such curve, though single readings can be large or run the other way.

molecular target: Protein phosphatase 1D (Homo sapiens) (UniProt O15297); test: RapidFire Mass Spectrometry qHTS Assay for Modulators of WT P53-Induced Phosphatase 1 (WIP1) (AID 1347424); details: WIP1 dephosphorylation of phosphopeptide, RapidFire MS; series mostly up to 63 µM; activity change, negative = inhibition: at the top concentration
Sequence (O15297 whole entry, looked up): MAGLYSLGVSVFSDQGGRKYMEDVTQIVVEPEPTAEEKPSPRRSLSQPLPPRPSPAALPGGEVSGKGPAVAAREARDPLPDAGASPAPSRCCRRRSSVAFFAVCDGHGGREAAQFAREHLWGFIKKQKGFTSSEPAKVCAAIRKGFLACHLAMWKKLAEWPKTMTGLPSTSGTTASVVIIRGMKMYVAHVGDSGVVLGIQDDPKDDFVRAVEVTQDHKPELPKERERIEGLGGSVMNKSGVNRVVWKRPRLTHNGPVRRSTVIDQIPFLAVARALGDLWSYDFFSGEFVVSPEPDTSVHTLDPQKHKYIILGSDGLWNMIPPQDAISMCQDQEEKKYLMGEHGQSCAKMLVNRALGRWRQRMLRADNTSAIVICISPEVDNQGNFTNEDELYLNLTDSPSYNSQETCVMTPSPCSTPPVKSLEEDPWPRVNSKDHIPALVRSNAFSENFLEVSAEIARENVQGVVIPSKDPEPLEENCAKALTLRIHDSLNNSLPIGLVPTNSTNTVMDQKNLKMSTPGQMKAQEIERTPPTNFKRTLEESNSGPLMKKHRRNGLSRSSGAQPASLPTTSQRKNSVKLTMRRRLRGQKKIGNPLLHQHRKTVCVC
Excerpt: Assay Provider (PI): Nathan Coussens Ph. D.
National Center for Advancing Translational Sciences (NCATS), Rockville, MD
National Institute of Health (NIH), Bethesda, Maryland
WT P53-Induced Phosphatase 1 (WIP1) is a member of the magnesium-dependent serine/threonine protein phosphatase (PPM) family and is induced by P53 in response to DNA damage. In several human cancers, the WIP1 protein is overexpressed, which is generally associated with a worse prognosis. Although WIP1 is an attractive therapeutic target, no potent, selective, and bioactive small-molecule modulator with favorable pharmacokinetics has been reported. Phosphatase enzymes are among the most challenging targets for small molecules because of the difficulty of achieving both modulator selectivity and bioavailability. Another major obstacle has been the availability of robust and physiologically relevant phosphatase assays that are suitable for high-throughput screening.
Here, we describe two orthogonal biochemical WIP1 activity assays that utilize phosphopeptides from native WIP1 substrates. We optimized a RapidFire MS assay to quantify the enzymatically dephosphorylated peptide reaction product in a 384-well format. Additionally, a redshifted Rhodamine-PBP fluorescence assay was optimized in a 1,536-well format to enable real-time WIP1 activity measurements through the detection of the orthogonal reaction product, Pi. We validated these two optimized assays by quantitative high-throughput screening against the National Center for Advancing Translational Sciences (NCATS) Pharmaceutical Collection and used secondary assays to confirm and evaluate inhibitors identified in the primary screen.
SEQUENCE No. (e.g., 1, 2, 3, etc.); […] (e.g., Cells, Incubation, Reagent, etc.); VALUE; DESCRIPTION
1; Reagent; 50 uL; dispensed assay buffer: 0.1% formic acid in water (10 uL : 40 uL) solution in column 1
3; Library Compounds; 63 nL; library compounds in DMSO, columns 3-24
4; Control Compounds; 63 nL; DMSO in wells I-P, columns 1-2, GSK830371 (10 uM, final) in wells A-H, column 2
5; Time; 1 hr; incubation
6; Substrate; 2 uL; VEPPL-pS-QETFS (10 uM) in assay buffer, column 2-24
7; Time; 5 min; incubation
8; Reagent; 2 uL; 0.5% formic acid in water, columns 2-24
9; Reagent; 38 uL; VEPPL-S-QETF*S in 0.1% formic acid, columns 2-24
10; Detection; mass spec; RapidFire mass spectrometry
NOTES (numbers refer to sequence above)
1, 2, 6; dispensed reagent in White Nunc 384-well PP microplates (264573); assay buffer: 50 mM Tris-HCl pH 7.5, 30 mM MgCl2, 1 mM TCEP, 0.1 mM EGTA, 75 ug/mL BSA.
2, 6, 8, 9; Dispensed with BioRaptr (Beckman Coulter)
2, 6, 9; Final concentrations: 10 nM WIP1; 2 uM VEPPL-pS-QETFS; 1 uM VEFFL-S-QETF*S
3 & 4; Kalypsys Pintool transfer (Wako USA), Tip wash sequence: water, DMSO, methanol, 20 sec vacuum dry.
5 & 7; incubation at room temperature
10; RapidFire mass spectrometry read using the Agilent RapidFire 360 (Clausse, 2019)
Clausse V, et al. Physiologically relevant orthogonal assay for the discovery of small-molecule modulators of WIP1 […] in high-throughput screens. J Biol Chem. 2019, 294(46): 17654-17668. doi:10.1074/jbc.RA119.010201

| Compound | activity change, negative = inhibition |
| --- | --- |
| OC[C@H]1O[C@@H](Oc2ccc(O)cc2)[C@H](O)[C@@H](O)[C@@H]1O | -3.37% |
| O=[N+]([O-])c1ccc(/C=N\O)o1 | 0.349% |
| CC(=O)O[C@]1(C(C)=O)CC[C@H]2[C@@H]3C=C(Cl)C4=CC(=O)CC[C@]4(C)[C@H]3CC[C@@]21C | -6.06% |
| O=C1C(O)=C(O)C(=O)C(O)=C1O | -1.19% |
| CC[C@]12CCCN3CCc4c(n(c5ccccc45)C(=O)C1)[C@@H]32 | 8.49% |
| CN1CCC[C@@H]1CCO[C@](C)(c1ccccc1)c1ccc(Cl)cc1 | 51.7% |
| O=C(CN1CCN(Cc2ccc3c(c2)OCO3)CC1)N1c2ccccc2Sc2ccccc21 | 29.9% |
| NS(=O)(=O)c1ccc(Cl)c(S(N)(=O)=O)c1 | -5.75% |
| CCOC(=O)c1ccc(N)cc1 | -0.216% |
| OC(C#CCN1CCCC1)(c1ccccc1)c1ccccc1 | 9.29% |
| C#C[C@]1(O)CC[C@H]2[C@@H]3[C@H](C)CC4=C(CCC(=O)C4)[C@H]3CC[C@@]21C | -2.34% |
| CCc1ccc(C(=O)C(C)CN2CCCCC2)cc1 (stereo not given) | -4.91% |
| COc1cc(C)nc(-n2nc(C)cc2OC)n1 | -4.75% |
| O=C(CCCN1CC=C(n2c(=O)[nH]c3ccccc32)CC1)c1ccc(F)cc1 | -19.2% |
| CN1CCN(c2c(F)cc3c(=O)c(C(=O)O)cn4c3c2SCC4)CC1 | 1.09% |
| CCOC(=O)c1c(N)sc2c1CCN(Cc1ccccc1)C2 | 5.54% |
| Nc1ccc(S(=O)(=O)Nc2cnc3ccccc3n2)cc1 | -1.29% |
| CC(=O)Nc1ccc(CC(=O)O)cc1 | 5.75% |
| CCC1NC(=O)c2cc(S(N)(=O)=O)c(Cl)cc2N1 (stereo not given) | -6.95% |
| CC(CNC1CCCCC1)OC(=O)c1ccccc1 (stereo not given) | 9.34% |

| Compound | activity change, negative = inhibition |
| --- | --- |
| Cc1c[nH]c2ccccc12 | 0.596% |
| N#CCC(=O)NN | 2.3% |
| CCC(C(=O)OCCOCCN(CC)CC)c1ccccc1 (stereo not given) | -9.93% |
| Cc1cn([C@H]2C[C@H](F)[C@@H](CO)O2)c(=O)[nH]c1=O | -3.42% |
| CC(C)(C)NCC(O)COc1cccc2c1C[C@H](O)[C@H](O)C2 (stereo not given in full) | -0.687% |
| Nc1ccc(C(=O)NCC(=O)O)cc1 | -14.4% |
| CCCN(CCC)S(=O)(=O)c1ccc(C(=O)O)cc1 | -3.37% |
| N#C/C(=C1\SCC(c2ccccc2Cl)S1)n1ccnc1 (stereo not given) | -0.0639% |
| COc1cc(C(=S)N2CCOCC2)ccc1O | -8.02% |
| NC(=O)n1c(O)c(C(=O)c2cccs2)c2cc(Cl)ccc21 | -25.1% |
| NC(=O)C1(N2CCCCC2)CCN(CCCC(=O)c2ccc(F)cc2)CC1 | -2.19% |
| NC1CCN(c2nc3c(cc2F)c(=O)c(C(=O)O)cn3-c2ccc(F)cc2F)C1 (stereo not given) | 1.82% |
| O[C@@H](c1cc(C(F)(F)F)nc2c(C(F)(F)F)cccc12)[C@H]1CCCCN1 | 28% |
| COc1cc(C(=O)N2CCCCCCC2)cc(OC)c1OC | 12.4% |
| CCN(CC)CCOc1ccccc1C(=O)CCc1ccccc1 | 10.7% |
| COc1ccc(C(=O)c2ccccc2O)c(O)c1 | 8.48% |
| CCCCN=C(N)N=C(N)N | -2.53% |
| CN1CCN(C2=Nc3cc(F)ccc3Cc3ccccc32)CC1 | 3.61% |
| CC(C)(Cc1c[nH]c2ccccc12)NCC(O)COc1ccccc1C#N (stereo not given) | 21.8% |
| C[C@@H](O)[C@H]1C(=O)N2C(C(=O)O)=C([C@H]3CCCO3)S[C@H]12 | -0.393% |
